# Assay outcomes: PubChem BioAssay, National Center for Advancing Translational Sciences (NCATS)
# This is a sample that favours compounds with a hit; in the whole collection about 10% have one here.
# Lamin A splicing = LMNA splicing modulation. HeLa LMNA splicing GFP/RFP minigene ratio, 48 h. Potency, µM (series often up to 46.1 µM), hits mostly inhibitors. actives 0.01% (n = 200,000). AID 1487; active = well fitted inhibition curve with a large enough effect in the signal ratio, with a control signal flat, not every such curve was filed as active; inconclusive = small, poorly fitted or top-dose-only effect, or effect the other way, or a change in a side signal; the % refers to the signal ratio
#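 Read-out is the ratio of GFP to DsRed2 object intensity, acquired by 488 nm laser-scanning cytometry on HeLa lamin A-EGFP minigene reporter cells. Compound incubation 48 hrs at 37 °C in Opti-MEM with 2% FBS; DMSO 0.5% final.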
# HPGD inh = HPGD (human) dehydrogenase inhibition | P15428 | Potency, µM, hits mostly inhibitors | AID 894 | purified HPGD, NADH fluorescence kinetic, PGE2 substrate | actives 4.3% (n = 150,000); active = well fitted inhibition curve with a large enough effect, not every such curve was filed as active; inconclusive = small, poorly fitted or top-dose-only effect, or another doubt; inactive = no such curve, though single readings can be large or run the other way
#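 NADH formation kinetics: reaction with 30 uM PGE2 and 1 mM NAD+ (final), 20 nM enzyme, Tris-HCl pH 8 with Tween 20, after 15 min compound preincubation at room temperature. Fluorescence change, last versus first of five reads.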
# PNC inhibitor = inhibitors of perinucleolar compartment assembly; PC3M PTB-GFP, PNC prevalence imaging, 16 h; hits give low values; activity change (PNC), negative = inhibition, % at 10 µM; actives 3.1% (n = 140,000);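 active = readout at or below -70, meaning at least 70% loss of cells showing the perinucleolar compartment, a nuclear body marking cancer cells; inconclusive = readout between -30 and a set limit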
#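 Compounds are pinned in duplicate onto adhered PC3M cells stably expressing GFP-tagged PTB and incubated 16 h at 37 C. Cells are then fixed, nuclei stained with Hoechst, and PNC-positive cells counted.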
# IMPase cell inh = cell-permeable inhibitors of inositol monophosphatase (IMPase). CHO-M1 cells, IP1 accumulation, HTRF TR-FRET ratio. 120,000 tested, under 10 active. AID 901. P97697. inhibition (IP1 accumulation), % at 46.1 µM; active = well fitted curve in the direction sought with a large enough effect in the signal ratio, not every such curve was filed as active; inconclusive = small, poorly fitted or top-dose-only effect, or a change in a side signal; inactive = no such curve, though single readings can be large or run the other way; the % refers to the signal ratio;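 note: cells stimulated with carbachol in lithium chloride buffer; higher means more IMPase inhibition seen as more IP1 and lower FRET ratio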
# Target sequence (P97697 whole entry, looked up): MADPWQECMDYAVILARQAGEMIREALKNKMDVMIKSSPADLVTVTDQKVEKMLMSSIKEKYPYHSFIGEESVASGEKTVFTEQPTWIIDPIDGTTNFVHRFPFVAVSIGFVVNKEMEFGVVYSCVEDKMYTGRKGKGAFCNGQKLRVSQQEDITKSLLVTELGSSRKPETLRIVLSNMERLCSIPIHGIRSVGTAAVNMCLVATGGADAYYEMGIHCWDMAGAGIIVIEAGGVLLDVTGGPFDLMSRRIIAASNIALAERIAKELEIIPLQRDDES
#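 CHO-M1, 2000 cells/well, cultured 16–30 h; cpd up to 46 uM; carbachol (50 uM solution, stimulation buffer w/ 50 mM LiCl, pH 7.4), 30 min 37C; IP-One TR-FRET, 10 min RT; Ex 320/Em 665, 620; Hill-fit AC50.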
# ALDH1A1 inh-1 = blocks purified human ALDH1A1 activity; P00352; Purified ALDH1A1, NADH fluorescence, propionaldehyde substrate; Potency, µM (highest dose often 75.3 µM), hits mostly inhibitors; actives 7.3% (n = 220,000); AID 1030; active = well fitted inhibition curve with a large enough effect, not every such curve was filed as active; inconclusive = small, poorly fitted or top-dose-only effect, or another doubt; inactive = no such curve, though single readings can be large or run the other way
# Target sequence (P00352 whole entry, looked up): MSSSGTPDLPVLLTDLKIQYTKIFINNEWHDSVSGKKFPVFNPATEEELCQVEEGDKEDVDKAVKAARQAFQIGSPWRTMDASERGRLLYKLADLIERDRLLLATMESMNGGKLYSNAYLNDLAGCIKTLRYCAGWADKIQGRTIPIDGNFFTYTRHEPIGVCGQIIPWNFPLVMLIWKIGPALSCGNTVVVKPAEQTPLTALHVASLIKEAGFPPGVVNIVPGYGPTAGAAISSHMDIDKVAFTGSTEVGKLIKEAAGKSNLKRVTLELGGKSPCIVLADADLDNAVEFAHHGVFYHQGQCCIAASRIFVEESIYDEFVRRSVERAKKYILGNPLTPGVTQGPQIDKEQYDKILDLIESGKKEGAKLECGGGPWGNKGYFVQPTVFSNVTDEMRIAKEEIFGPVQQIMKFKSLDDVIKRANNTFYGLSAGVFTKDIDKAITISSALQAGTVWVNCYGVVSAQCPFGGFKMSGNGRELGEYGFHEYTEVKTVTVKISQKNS
# KinaseGlo FLuc = counter-screen: inhibitors of Kinase-Glo firefly luciferase. actives 0.28% (n = 200,000). AID 1379. Q27757. Kinase-Glo luciferase, ATP luminescence, 8 min. Potency, µM (titrated, usually from 38.3 µM), actives largely listed as inhibitors; active = well fitted inhibition curve with a large enough effect; inconclusive = small, poorly fitted or top-dose-only effect; note: nearly all actives have a fitted effect of over 60% in size
#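 Inhibition of Kinase-Glo luciferase light generation was assessed at 10 uM ATP in pH 7.2 imidazole buffer, with luminescence measured after eight minutes at ambient temperature.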
# HPGD inh cf = confirmation of human HPGD inhibitors; shares compounds with HPGD inh; recombinant HPGD, NADH fluorescence, PGE2 substrate; Potency, µM (highest dose often 57.1 µM), most hits filed as inhibitors; actives 90% (n = 90); AID 2429
# ALDH1A1 inh-2 = Inhibits human ALDH1A1, confirmation and counter-screen. shares compounds with ALDH1A1 inh-1. purified ALDH1A1, NADH fluorescence, propionaldehyde/NAD+. Potency, µM (top dose mostly 57.1 µM), usual class: inhibitors. actives 90% (n = 90). AID 493210
# Hits are given with their value; - = inactive; ? = inconclusive; . = not tested or not shown; [ ] = dose if it differs, or a comment. Unless noted, calls come from the whole dose curve.
SMILES,Lamin A splicing,HPGD inh,PNC inhibitor,IMPase cell inh,ALDH1A1 inh-1,KinaseGlo FLuc,HPGD inh cf,others
COc1ccc(S(=O)(=O)NCC2CCCN(C(=O)CC3CCCC3)C2)cc1 (centres undefined),-,.,.,.,0.794µM,-,.,ALDH1A1 inh-2=0.891µM
Nc1nc(Cc2ccccc2)nc(Cc2ccccc2)c1-c1ccccc1,.,-,.,.,-[13.5 µM],-[7.66 µM],.,
COc1ccccc1/C=C/C=N/n1c(-c2ccc(C)cc2)n[nH]c1=S,?,1.41µM,?,.,31.6µM,-,1.58µM,
O=C(CCc1ccc(Oc2cc([N+](=O)[O-])cc([N+](=O)[O-])c2)cc1)N1CCCCC1,?,0.0447µM,-,-,4.47µM,-,0.224µM,
COc1ccc(C(=O)c2ccccc2O)c(O)c1,?,0.501µM,.,-,-,-,1µM,
COc1ccc(S(=O)(=O)NCC2CCCN(C(=O)c3sccc3C)C2)cc1 (centres undefined),?,.,.,.,0.178µM,-,.,ALDH1A1 inh-2=0.0891µM
O=C(NC(Cc1c[nH]c2ccccc12)c1nnc2n1CCCCC2)c1ccccc1 (centres undefined),-,-,-,-,-,-,.,
O=S(=O)(Nc1cc(Sc2cccc3cccnc23)c(O)c2ccccc12)c1ccccc1,?,1.12µM,-102.5,.,?,-,0.631µM,
Cc1ccc(C(=O)c2oc3ccccc3c2NC(=O)C(C)Oc2ccccc2Cl)cc1 (centres undefined),.,.,.,-,.,.,.,
O=C1CCCC1C(O)c1ccc2ccccc2c1 (centres undefined),.,-,.,.,-,-,.,
CC1=NOC(=O)/C1=C\c1ccc(-c2cc(Cl)ccc2Cl)o1,-,1.41µM,-,-,3.55µM,-,0.447µM,
O=C(CSc1nc(-c2ccccc2)nn1C(=O)c1ccccc1)Nc1cccc([N+](=O)[O-])c1,-,1.26µM,-,-,22.4µM,-,2.51µM,
O=C(C1CCC(Cn2c(=S)[nH]c3ccccc3c2=O)CC1)N1CCOCC1 (centres undefined),?,1.58µM,-,-,-,-,2.51µM,
O=C(CCc1ccc(Oc2cc([N+](=O)[O-])cc([N+](=O)[O-])c2)cc1)Nc1cccc(Cl)c1,?,-,-,.,?,-,-,
CCc1ccc(NC(=O)CSc2nnc(-c3cc4occc4n3C)n2-c2ccccc2C)cc1,-,.,.,.,.,.,.,
N#CCCn1c(=O)c(-c2cc(F)cc(F)c2)nc2cnc(N3CCOCC3)nc21,-,.,.,.,?,.,.,
COc1ccc(S(=O)(=O)NCC2CCCN(C(=O)c3ccccc3)C2)cc1 (centres undefined),.,.,.,.,0.199µM,-,.,ALDH1A1 inh-2=0.199µM
Cc1ccc(-c2n[nH]c(=S)n2/N=C/C=C\c2ccccc2[N+](=O)[O-])cc1,-,0.891µM,-,?,-,-,0.501µM,
O=C(c1cc(C(F)(F)F)cc(C(F)(F)F)c1)N1CCC[C@@]2(CCN(Cc3ccncc3)C2)C1,.,-,.,.,-,-,.,
COc1ccc(/C(O)=C2\C(=O)C(=O)N(c3cc(C)on3)C2c2cccc(OC)c2OC)cc1C (centres undefined),-,-,-,-,-,-,.,
O=C(CNc1cccc2ccccc12)N/N=C/C=C/c1ccco1,.,.,.,.,?,-,.,
N#CC1=C(SCc2ccccc2)NC(=O)CC1c1ccccc1 (centres undefined),-,-,-,-,?,-,.,
O=C(NCC1COc2ccccc2O1)C1CCCN(S(=O)(=O)c2cccc3nsnc23)C1 (centres undefined),-[0.0737 µM],-,-,-,-,-,.,
O=C(c1ccc2c(c1)OCCO2)N1CCCCC1,-,0.126µM,-,-,-,-,0.224µM,
COc1ccc(-n2c(SCC(=O)Nc3ccc4c(c3)OCO4)nc3c(c2=O)SCC3)cc1,-,?,-,-,?,-,.,
SMILES,Lamin A splicing,HPGD inh,PNC inhibitor,IMPase cell inh,ALDH1A1 inh-1,KinaseGlo FLuc,HPGD inh cf,others
CC1CCCC(C)N1C(=O)c1cc2ncc(CCCl)cn2n1 (centres undefined),?,1µM,-83.9,.,?,-,0.794µM,
CCOC(=O)c1c(S(=O)(=O)N2CCCC(C(=O)NCc3ccc(Cl)cc3)C2)c(C)n(C)c1C (centres undefined),-,.,.,.,.,.,.,
CCO[C@H]1OC(C(=O)N2CCN(Cc3ccccc3)CC2)=C[C@@H](c2ccccc2)[C@@H]1CCCO,.,.,.,.,-,.,.,
COc1ccccc1N1CCN(CCCNC(=O)c2cnn(-c3ccccc3)c2C2CCN(C(=O)OC(C)(C)C)CC2)CC1,-,.,.,.,.,.,.,
O=C(c1ccc2c(c1)OCO2)N1CCCCC1,.,0.1µM,.,-,-,-,0.0631µM,
COc1ccc(OC)c(C(=O)c2ccc(C(=O)N3CCCCC3)cc2)c1,-,0.251µM,-,-,?,-,0.199µM,
Cn1c(SCC(=O)Nc2ccc3c(c2)OCCO3)nnc1-c1ccco1,-,.,?,-,0.0316µM,.,.,ALDH1A1 inh-2=25.1µM
Cc1ccc(CN(c2ccc(C(=O)N3CCc4ccccc4C3)cc2)S(C)(=O)=O)cc1,?,?,?,-,-,-,11.2µM,
O=S(=O)(NCCc1csc2nc(-c3ccc(Cl)cc3)nn12)c1ccc2c(c1)OCCO2,-,.,.,.,.,.,.,
CC1=NOC(=O)/C1=C/c1ccc(-c2ccc(Cl)cc2)o1,?,1.12µM,-,-,3.98µM,-,1.12µM,
COc1ccc([N+](=O)[O-])cc1NC(=O)C(C)N1CCN(C(=O)c2ccco2)CC1 (centres undefined),.,.,.,.,1.26µM,-,.,ALDH1A1 inh-2=3.16µM
COc1cccc(NC(=O)CN(C)CC(=O)Nc2ccc(Br)cc2)c1,.,.,.,.,-,-,.,
CCCN(c1ccc(OCC)cc1)S(=O)(=O)c1ccc2c(c1)CCN2C(=O)CCC(=O)O,-[0.0737 µM],-,-,-,-,-,.,
CCc1ccc(N2C(=O)N(CC(=O)C(C)(C)C)c3ccccc3S2(=O)=O)cc1,-,.,.,.,.,.,.,
CCS(=O)(=O)n1nc(-c2ccco2)nc1NCc1ccc(C(C)C)cc1,-,.,.,.,.,.,.,
Cc1ccc(C)c(S(=O)(=O)Nc2cc(SCC(=O)O)c(O)c3ccccc23)c1,?,0.891µM,-,.,25.1µM,-,0.398µM,
Cc1cccc(C)c1OCCn1nc(C(=O)O)c2ccccc2c1=O,-,-,-,-,-,-,.,
CCC1CCCCN1C(=O)c1nn2cccnc2c1Cl (centres undefined),-,-,-,-,-,-,-,
CCOc1ccc(CNC(=O)CN2C(=O)CCn3nc(-c4cn(C)c5ccccc45)cc32)cc1OC,-,.,.,.,.,.,.,
O=C(c1ccc2c(c1)OCO2)N1CCc2ccccc2C1,-,0.447µM,-,-,?,-,0.708µM,
CCC(=O)N1CCc2cc(CNC(=O)c3cccc(N(C)C)c3)ccc21,-,.,.,.,.,.,.,
Cc1ccc(S(=O)(=O)NCc2ccc(C(=O)N3CCc4ccccc4C3)cc2)cc1,?,1.41µM,-,.,?,-,2.24µM,
CCNC(=O)c1ccc(CSc2ccc(Cl)cc2)cc1,?,-,-109.0,.,-,-,?,
O=c1c2ccccc2sn1-c1ccccc1,-,0.562µM,-,-,4.47µM,-,0.447µM,
CCOC(=O)c1c(NC(=O)CSc2c[nH]c3ccccc23)sc2c1CCC2,?,-,-,.,?,-,.,
